Shiga inhibitor: Shiga toxin inhibition | Vero cells, Shiga toxin protein synthesis inhibition reporter | inhibition, % at 38.7 µM | 290,000 tested, 9.2% active; in the data active means inhibition mostly above about 28%, no sharp cut-off; inactive means mostly below about 43%
Cycloheximide cs: counter-screen for Shiga toxin inhibitors: cycloheximide protein synthesis inhibition; cell reporter, cycloheximide protein synthesis inhibition counterscreen; max response, %; 300,000 tested, 12% active; in the data active means max response mostly above about 13%, no sharp cut-off; inactive means mostly below about 14%; further: read at 38.3 µM for the half of the compounds with a filed dose
Pf growth 48h: P. falciparum growth inhibition at 48 hours (one generation). AID 504832. 310,000 tested, 5.9% active. P. falciparum luciferase growth in erythrocytes, 48 h. Potency, µM (top dose mostly 28.7 µM), hits mostly inhibitors
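A one-generation exposure of luciferase-tagged malaria parasites in RPMI 1640/Albumax erythrocyte culture, 37 C and 5% CO2. Inhibition is inferred from decreased luminescence after adding detection reagent.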
Sm TGR inh: inhibitors of Schistosoma mansoni thioredoxin glutathione reductase. purified TGR, DTNB reduction, TNB absorbance 405 nm. Potency, µM (top dose mostly 114 µM), hits mostly inhibitors. 360,000 tested, 3% active. AID 485364; further: nearly all actives have a fitted effect of over 60% in size
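Kinetic colorimetric format: TGR-catalysed, NADPH-driven DTNB reduction monitored via TNB absorbance. Enzyme dispensed at 20 nM; compound exposure 15 min at room temperature before reaction start.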
Pf growth 96h: P. falciparum growth inhibition at 96 hour, primary screen for plastid delayed-death inhibitors | P. falciparum luciferase reporter growth, 96 h | Potency, µM (doses to about 28.7 µM), usual class: inhibitors | 320,000 tested, 6.9% active | AID 504834
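Luminescence readout: decreased luciferase signal marks inhibited growth of reporter-expressing P. falciparum in infected red cells (2% hematocrit, 0.05% parasitemia final), exposed to compound two generations (96 h, 37 C, 5% CO2).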
NS1 function inh: inhibitors of influenza NS1 protein function; Potency, µM (titrated, usually from 46.1 µM); 270,000 tested, 0.4% active; AID 2326; calls by dose curve; further: actives are rising curves; nearly all actives have a fitted effect of over 50% in size
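In this qHTS, NS1 from influenza A is expressed in budding yeast, where it slows growth. Cells are switched from glucose to 2% galactose medium (pH 6.0, -URA), treated with compound, and growth recovery is read at OD600.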
Each line names hits and unclear results; the compound was inactive in the other large screens. This is a sample that favours compounds with a hit; in the whole collection about 21% have one here. Unless noted, the call rests on the fitted dose curve; in most records, active means well fitted curve in the direction sought with a large enough effect; inconclusive means small, poorly fitted or top-dose-only effect, or another doubt; inactive means no such curve, though single readings can be large; an effect the other way counts as inactive or inconclusive.

CN(C)c1cccc(C(=O)NCc2ccccc2)c1	none (no result: NS1 function inh)
Cc1ncc([N+](=O)[O-])n1CCOC(N)=O	none
Cc1nnc(N2C(=O)C(=O)/C(=C(\O)c3ccc4c(c3)CC(C)O4)C2c2ccccc2)s1 (stereo not drawn)	Shiga inhibitor 50, Cycloheximide cs 25, Pf growth 96h inconclusive, NS1 function inh inconclusive
COc1cc(OC)cc(-c2nnc(SCC(=O)N(Cc3ccccc3)C(C)(C)C)o2)c1	Pf growth 48h inconclusive
CCOc1ccc(NC(=O)CN(Cc2ccccc2)S(=O)(=O)c2ccc3nc(C)sc3c2)cc1	none (no result: Shiga inhibitor, Cycloheximide cs, Pf growth 48h, Pf growth 96h, NS1 function inh)
CCCCNC(=O)CN1CCN(c2ccc(NC(=O)c3ccc(OC)cc3)cc2C(=O)O)CC1	none (no result: Shiga inhibitor, Cycloheximide cs, Pf growth 48h, Pf growth 96h, NS1 function inh)
Cc1cnc(NC(=O)C2COc3ccccc3O2)s1 (stereo not drawn)	none
COC(=O)c1sccc1NC(=O)Nc1cc(C)ccc1OC	Pf growth 96h inconclusive
CCc1sc(N(C(=O)Cc2ccccc2)c2ccc(F)cc2)nc1-c1ccccc1	none (no result: Pf growth 48h)
CCc1nnc(NS(=O)(=O)c2ccc(NC(=S)NC(=O)c3ccncc3)cc2)s1	Sm TGR inh 20µM
O=C(c1cccs1)N1CCC(Cc2ccccc2)CC1	Pf growth 48h 8.3µM
N#Cc1nc(COc2ccccc2)oc1N1CCCCC1	Shiga inhibitor 83, Cycloheximide cs 51 (no result: Pf growth 48h)
COc1ccc(NC(=O)c2ccc(NC(=O)c3cccs3)cc2)cc1	none
CCOC(=O)c1c(/N=C/c2cccc(C)c2O)sc2c1CCN(C)C2	Pf growth 48h inconclusive, Pf growth 96h 1.7µM
CCOc1ccccc1-n1nnnc1SCC(=O)NCc1ccco1	none (no result: Sm TGR inh)
c1ccc(Cc2nn3c(COc4ccccc4)nnc3s2)cc1	Shiga inhibitor 60, Cycloheximide cs 13 (no result: Pf growth 96h)
O=C1C(C=NCCCN2CCCC2=O)=C(O)c2ccccc21	Shiga inhibitor 102, Cycloheximide cs 40, Pf growth 96h 13µM
Cc1ccc(N2CN=C(c3ccccc3)NC2=S)cc1	Shiga inhibitor 98, Cycloheximide cs 63 (no result: Pf growth 48h)
O=C(CC1C(=O)NCCN1Cc1ccc(-c2ccccc2)cc1)NCc1ccccc1 (stereo not drawn)	Sm TGR inh inconclusive, Pf growth 96h 6.57µM
CC(C)(C)OC(=O)[C@H](Cc1ccccc1)NC(=O)c1nc[nH]c1C(=O)N1CCN(C(=O)OC(C)(C)C)CC1	Pf growth 48h inconclusive, Pf growth 96h 9.3µM
CCC(=O)Nc1cccc(NC(=O)c2cccc([N+](=O)[O-])c2C)c1	none
CCNc1ccc(Br)cc(C(=O)/C=C/c2c(Cl)cccc2Cl)c1=O	Pf growth 48h inconclusive, Sm TGR inh 0.891µM, Pf growth 96h inconclusive
COC(=O)c1c(NC(=O)CN2CCC3(O)CCCCC3C2c2cc(OC)ccc2OC)sc(C)c1C (stereo not drawn)	Pf growth 48h inconclusive, Pf growth 96h 10.4µM
O=C1N(Cc2cccnc2)C[C@@H]2C[C@@H](c3ccc4nonc4c3)N3CCC[C@@]123	Sm TGR inh 28µM
Cc1ccc2nc(NC(=O)c3ccc(-c4nc5ccccc5s4)s3)sc2c1	Shiga inhibitor 86, Cycloheximide cs 51
Cc1noc(C)c1COc1ccc(C(=O)Nc2cccnc2)cc1	Pf growth 96h inconclusive (no result: NS1 function inh)
COc1ccc(C(C)=O)cc1Cn1nc(C)c([N+](=O)[O-])c1C	Pf growth 48h 19µM, Pf growth 96h inconclusive (no result: NS1 function inh)
CC(C)Oc1ccc(NC(=O)c2ccncc2)cc1	Shiga inhibitor 63, Cycloheximide cs 19
Cc1ccc(NS(=O)(=O)c2ccccc2F)cc1S(=O)(=O)N1CCCCCC1	Pf growth 48h inconclusive (no result: Shiga inhibitor, Cycloheximide cs, NS1 function inh)
O=c1sc(/C=N/Nc2ccccc2)c(Cl)n1Cc1ccccc1	Shiga inhibitor active, Cycloheximide cs 33.1, Pf growth 48h inconclusive, Sm TGR inh 7.94µM, Pf growth 96h inconclusive
Cc1cc2ccccc2n1CCNC(=O)c1ccc(S(=O)(=O)N2CCOCC2)cc1	Pf growth 48h 4.1µM, Sm TGR inh inconclusive
CNS(=O)(=O)c1cc(-c2nnc(Nc3ccc(CC(N)=O)cc3)c3ccccc23)ccc1C	Pf growth 48h 7.4µM
CN(CC(=O)NCc1ccncc1)S(=O)(=O)c1ccc2ccccc2c1	none (no result: Sm TGR inh)
Cc1nnc(SCCC(=O)Nc2ccccc2Cl)o1	none
COc1ccc(S(=O)(=O)N(C)c2ccc(C(=O)N3CCOCC3)cc2)cc1OC	none
O=S(=O)(O)c1cc(O)c2c(N=Cc3ccccc3O)cc(S(=O)(=O)O)cc2c1	none (no result: Shiga inhibitor, Cycloheximide cs, Pf growth 48h, Sm TGR inh, Pf growth 96h)
COc1ccc2occ(C(=O)c3cccs3)c2c1	Shiga inhibitor 96, Cycloheximide cs 40 (no result: Pf growth 48h)
COc1cccc(NC(=O)Cn2c(=O)n(CCCCC(=O)NCCc3ccccc3)c(=O)c3ccccc32)c1	none (no result: Shiga inhibitor, Cycloheximide cs, Pf growth 48h, Pf growth 96h, NS1 function inh)
COc1ccc(-c2cc3nc(C)c(CCC(=O)N4CCN(c5cccc(Cl)c5)CC4)c(C)n3n2)c(OC)c1	none (no result: Shiga inhibitor, Cycloheximide cs, Pf growth 48h, Pf growth 96h, NS1 function inh)
CCSc1c(-c2ccccc2)nc2c(C)cccc2c1C(=O)O	none (no result: Pf growth 48h)
CC(C)CSc1oc(-c2ccco2)nc1S(=O)(=O)c1ccc(Br)cc1	none (no result: Shiga inhibitor, Cycloheximide cs, Pf growth 48h, Pf growth 96h, NS1 function inh)
COc1ccccc1-c1nnn(C/C(N)=N/O)n1	Pf growth 96h inconclusive
CC(C)C(OC(=O)/C=C/c1ccc2c(c1)OCO2)C(=O)NC(N)=O (stereo not drawn)	none
Cc1cc(C(F)F)nn1CC(=O)NC1C(=O)N2C(C(=O)O)=C(CSc3nnnn3C)CSC12 (stereo not drawn)	Sm TGR inh 14µM (no result: NS1 function inh)
Cc1ccc(C)c(C(C)NC(=S)NC2CCCCC2)c1 (stereo not drawn)	Pf growth 48h 13.1µM
CCS(=O)(=O)N1Cc2ccccc2CC1C(=O)Nc1cc(S(C)(=O)=O)ccc1Cl (stereo not drawn)	Pf growth 96h inconclusive
Cc1ccccc1OCC(=O)OCC(=O)NCCc1ccccc1	none (no result: Shiga inhibitor, Cycloheximide cs, NS1 function inh)
COc1cc(NC(C)CCCN)c2ncccc2c1Oc1ccccc1 (stereo not drawn)	Pf growth 48h inconclusive, Pf growth 96h 2.08µM
CCOC(=O)c1cnc(SCCc2ccccc2)nc1N	Shiga inhibitor 97, Cycloheximide cs 35
CCN(CC)S(=O)(=O)c1cnccc1N1CCN(c2cccc(Cl)c2)CC1	Pf growth 48h 3.3µM, Pf growth 96h 2.9µM
CCCNC(=O)CCc1cc(C(C)(C)C)c(O)c(C(C)(C)C)c1	Pf growth 48h inconclusive, Pf growth 96h inconclusive
